The target of experiment [1] is Thyrotropin-releasing hormone receptor (Homo sapiens) (UniProt P34981). Put plainly: qHTS assay to identify small molecule agonists of the thyrotropin-releasing hormone receptor (TRHR) signaling pathway (AID 1346891; calls by dose curve;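 also: HEK293 cells expressing TRHR with calcium dye readout; series mostly up to about 58 µM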). Summed up: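 In 1536-format, 1500 TRHR-Hek293 cells per well grew 18 h, took up calcium dye for 2 h at 37 °C, received compound, and were read kinetically; 15-point titrations, triplicates.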
Sequence of Thyrotropin-releasing hormone receptor (Homo sapiens) (P34981 whole entry, looked up): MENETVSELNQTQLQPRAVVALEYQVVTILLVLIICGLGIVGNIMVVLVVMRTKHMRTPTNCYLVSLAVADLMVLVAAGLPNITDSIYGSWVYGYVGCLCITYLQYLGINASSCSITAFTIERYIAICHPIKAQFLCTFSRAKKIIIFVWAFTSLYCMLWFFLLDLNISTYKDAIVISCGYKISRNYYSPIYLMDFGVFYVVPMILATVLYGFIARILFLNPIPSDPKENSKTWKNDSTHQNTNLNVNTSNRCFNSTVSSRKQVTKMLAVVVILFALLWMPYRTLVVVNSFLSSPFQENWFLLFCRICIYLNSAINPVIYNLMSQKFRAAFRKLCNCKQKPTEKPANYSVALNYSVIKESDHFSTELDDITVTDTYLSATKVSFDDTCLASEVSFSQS
For orientation: qHTS replaces the single test concentration by a dilution series.

Experiment [2] can be described thus: Human pregnane X receptor (PXR) small molecule agonists, qHTS cell viability counter screen (AID 1346977). Also: nearly all actives have a fitted effect of over 50% in size. An outline of the steps:
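Readout is CellTiter-Fluor fluorescence from PXR-Luc HepG2 cells. Plated cells rested 5hr, then were treated with compounds for 24hr at 37C and 5% CO2, with reagent present during the last hour.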

A short description of experiment [3]: Caspase-3/7 induction in HepG2 cells by small molecules, qHTS assay (AID 1346978). Also: nearly all actives have a fitted effect of over 15% in size. Summed up: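 Wild-type HepG2 cells (2,000/well) were settled 5 h at 37 C, 5% CO2, then exposed to compounds in DMSO for 17 h. Caspase-3/7 activity was read by luminescence 30 min after adding Caspase-Glo 3/7 reagent at room temperature.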
The nature of experiment [4]: Caspase-3/7 induction in CHO-K1 cells by small molecules, qHTS assay (AID 1346980). Also: nearly all actives have a fitted effect of over 15% in size. An outline of the steps:
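Wild-type cells were seeded at 1,500 per well and settled 5 hr at 37 C, 5% CO2, then exposed to DMSO-dissolved compounds for 17 hr. Caspase-Glo 3/7 reagent was added, and luminescence was read after 30min at room temperature.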

Experiment [5] is described as follows: Caspase-3/7 induction in HepG2 cells by small molecules, qHTS cell viability counter screen (AID 1346981). Also: series mostly up to about 92 µM; nearly all actives have a fitted effect of over 30% in size. Summed up: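 Counter screen for cytotoxicity: HepG2 exposed 16 hr to compounds, then CellTiter-Fluor viability signal (fluorescence, 1 hr reagent incubation).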
Experiment [6] concerns the target Nuclear receptor subfamily 1 group I member 2 (Homo sapiens) (UniProt O75469). The experiment can be described thus: Human pregnane X receptor (PXR) small molecule agonists, qHTS assay (AID 1346982). Also: nearly all actives have a fitted effect of over 35% in size. Also: potency is read from the fitted curve at half-maximal effect. An outline of the steps:
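Luminescence (ONE-Glo, 30 min RT) after 24 hr compound exposure of PXR-Luc HepG2 cells; cells rested 5 hr post-plating in 5% charcoal-stripped FBS medium.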

In experiment [7] the target is Acetylcholinesterase (Homo sapiens) (UniProt P22303). Put plainly: Acetylcholinesterase (AChE) small molecule antagonists: colormetric cell-based qHTS assay (AID 1347395; calls by dose curve; also: nearly all actives have a fitted effect of over 30% in size; also: potency is read from the fitted curve at half-maximal effect). An outline of the steps:
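Neuroblastoma line SH-SY5Y supplied the enzyme; cells were preincubated with compound for 30 min at 37 C and 5% CO2. Acetylthiocholine with DTNB was then added for 90 min at 37 C, and thiocholine was measured by colour.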

For experiment [8] the target is unchanged. Put plainly: Acetylcholinesterase (AChE) small molecule antagonists: fluorescence cell-based qHTS assay (AID 1347398; calls by dose curve; also: nearly all actives have a fitted effect of over 50% in size; also: potency is read from the fitted curve at half-maximal effect). The following applies: Potency: AChE activity; outcome: AChE activity. An outline of the steps:
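Thiocholine generated from acetylthiocholine by SH-SY5Y cell AChE is detected with Thiolite Green (Ex/Em 490/520 nm) after 40 min at room temperature, following 30 min compound pretreatment at 37 C.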

Experiment [9] has the same target. Put plainly: Acetylcholinesterase (AChE) small molecule antagonists: enzyme-based qHTS assay with human liver microsomes (AID 1347399; calls by dose curve; also: nearly all actives have a fitted effect of over 60% in size; also: potency is read from the fitted curve at half-maximal effect). The following applies: Potency: qHTS inhibition; outcome: qHTS inhibition. Summed up:
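Recombinant human AChE (50 mU/mL in the enzyme mix) and human liver microsomes (0.25 mg/mL final) were preincubated with compound and NADPH (0.25 mg/mL final) for 30 min at 37 C. Acetylthiocholine/DTNB was then added; thiocholine was read colorimetrically after 10 min at room temperature.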

For experiment [10], the target named is Cytochrome P450 2D6 (Homo sapiens) (UniProt P10635). The experiment can be described thus: Cytochrome P450 Family 2 Subfamily D Member 6 (CYP2D6) small molecule antagonists: luciferase reporter qHTS assay (AID 1671196). Also: nearly all actives have a fitted effect of over 50% in size. Also: potency is read from the fitted curve at half-maximal effect. Summed up:
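Inhibition of CYP2D6 was gauged by loss of luminescence, since light produced tracks the luciferin generated from a proluciferin substrate. A 10 min room-temperature preincubation preceded 1 h NADPH-supported turnover.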
Background: A reporter such as luciferase makes a cellular process visible.

Experiment [11] has as its target Cytochrome P450 2C19 (Homo sapiens) (UniProt P33261). Put plainly: Cytochrome P450 Family 2 Subfamily C Member 19 (CYP2C19) small molecule antagonists: luciferase reporter qHTS assay (AID 1671197). Also: nearly all actives have a fitted effect of over 65% in size. Also: potency is read from the fitted curve at half-maximal effect. Summed up:
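Enzyme-substrate mix with proluciferin substrate (P450-Glo CYP2C19 system) preincubated with compounds 10 min at room temperature; NADPH regeneration solution added, 37C for 1 h; detection reagent stops reaction, luminescence read after 20 min. Ketoconazole positive control.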

For experiment [12], the target named is Cytochrome P450 2C9 (Homo sapiens) (UniProt P11712). Put plainly: Cytochrome P450 Family 2 Subfamily C Member 9 (CYP2C9) small molecule antagonists: luciferase reporter qHTS assay (AID 1671198). Also: nearly all actives have a fitted effect of over 50% in size. Also: potency is read from the fitted curve at half-maximal effect. Summed up: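 CYP2C9 activity was measured with a P450-Glo proluciferin substrate. Enzyme–substrate mix was held with compound for 10 min at room temperature, then NADPH regeneration solution was added for 1 h at 37C. Luciferin product was read as luminescence.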
Sequence of Cytochrome P450 2C9 (Homo sapiens) (P11712 whole entry, looked up): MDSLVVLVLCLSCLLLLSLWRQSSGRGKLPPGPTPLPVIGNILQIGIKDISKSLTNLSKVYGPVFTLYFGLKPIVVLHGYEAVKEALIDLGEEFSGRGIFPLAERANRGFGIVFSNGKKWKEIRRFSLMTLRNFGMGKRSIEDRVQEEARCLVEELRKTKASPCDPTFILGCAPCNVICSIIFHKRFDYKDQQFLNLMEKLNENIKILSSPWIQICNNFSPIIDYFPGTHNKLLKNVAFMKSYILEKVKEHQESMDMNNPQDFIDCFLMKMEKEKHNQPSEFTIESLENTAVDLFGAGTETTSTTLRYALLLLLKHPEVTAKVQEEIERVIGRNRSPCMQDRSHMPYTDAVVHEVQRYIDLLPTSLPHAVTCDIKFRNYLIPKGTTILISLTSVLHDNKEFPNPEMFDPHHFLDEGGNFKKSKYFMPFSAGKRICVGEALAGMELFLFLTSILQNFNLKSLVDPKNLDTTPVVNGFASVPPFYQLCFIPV

Experiment [13] addresses Cytochrome P450 1A2 (Homo sapiens) (UniProt P05177). The experiment can be described thus: Cytochrome P450 Family 1 Subfamily A Member 2 (CYP1A2) small molecule antagonists: luciferase reporter qHTS assay (AID 1671199). Summed up:
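Signal from luciferin formed by CYP1A2 from a proluciferin substrate is read as luminescence, expressed in relative luminescence units. Compounds sit with enzyme 10 min, NADPH-driven reaction runs 1 h, all at room temperature.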

The target in experiment [14] is Voltage-gated inwardly rectifying potassium channel KCNH2 (Homo sapiens) (UniProt Q12809). Put plainly: Human Ether-a-go-go-Related Gene (hERG) channel small molecule antagonists: fluorescence cell-based qHTS assay (AID 1671200). An outline of the steps:
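Measured: Tl+ flux via fluorescence (480/540 nm) in hERG-expressing U2OS cells after 1 h dye loading at room temperature.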
A general note: Block of hERG is tested as a sign of cardiac risk.

Experiment [15] addresses Acetylcholinesterase (Homo sapiens) (UniProt P22303). Put plainly: Acetylcholinesterase (AChE) small molecule antagonists: enzyme-based qHTS assay (AID 1347397; calls by dose curve; also: nearly all actives have a fitted effect of over 55% in size; also: potency is read from the fitted curve at half-maximal effect). The following applies: Potency: AChE enzyme activity inhibition; outcome: AChE enzyme activity inhibition. An outline of the steps:
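Human recombinant acetylcholinesterase; substrate acetylthiocholine; thiocholine quantified with DTNB (colorimetric). Compound preincubation 30 min RT; reaction 10 min RT.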

The target in experiment [16] is Cytochrome P450 3A4 (Homo sapiens) (UniProt P08684). Put plainly: Cytochrome P450 Family 3 Subfamily A Member 4 (CYP3A4) small molecule antagonists: luciferase reporter qHTS assay (AID 1671201). Summed up: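 Setup: enzyme-substrate mix, compound pin transfer, 10 min RT. Reaction: NADPH regeneration solution, 1 h RT. Readout: detection reagent stops turnover, luminescence measured after 20 min, expressed in relative luminescence units.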
Sequence of Cytochrome P450 3A4 (Homo sapiens) (P08684 whole entry, looked up): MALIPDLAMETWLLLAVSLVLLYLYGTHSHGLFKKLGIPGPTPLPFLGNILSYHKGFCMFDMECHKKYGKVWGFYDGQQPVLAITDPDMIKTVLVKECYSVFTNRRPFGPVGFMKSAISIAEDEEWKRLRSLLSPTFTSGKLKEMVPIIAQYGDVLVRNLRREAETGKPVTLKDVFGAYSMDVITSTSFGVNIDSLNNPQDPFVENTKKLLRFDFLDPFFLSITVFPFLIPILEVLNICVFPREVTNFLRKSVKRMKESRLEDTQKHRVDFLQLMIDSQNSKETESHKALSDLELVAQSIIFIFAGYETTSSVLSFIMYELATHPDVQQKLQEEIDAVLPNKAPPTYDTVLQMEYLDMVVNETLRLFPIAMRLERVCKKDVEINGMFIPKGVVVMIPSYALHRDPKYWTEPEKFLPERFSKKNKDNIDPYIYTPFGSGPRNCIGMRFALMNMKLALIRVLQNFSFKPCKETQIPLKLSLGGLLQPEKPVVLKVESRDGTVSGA

Unmarked numbers belong to inactive results. Results filed as inconclusive are left out. The source made the active and inactive calls. Unless noted, calls follow the shape of the dose curve; as a rule, active = well fitted curve in the direction sought with a large enough effect in the repeat runs; inconclusive = weak or mixed curves; inactive = no such curve, though single readings can be large; an effect the other way counts as inactive or inconclusive.

Sequence of Acetylcholinesterase (Homo sapiens) (P22303 whole entry, looked up): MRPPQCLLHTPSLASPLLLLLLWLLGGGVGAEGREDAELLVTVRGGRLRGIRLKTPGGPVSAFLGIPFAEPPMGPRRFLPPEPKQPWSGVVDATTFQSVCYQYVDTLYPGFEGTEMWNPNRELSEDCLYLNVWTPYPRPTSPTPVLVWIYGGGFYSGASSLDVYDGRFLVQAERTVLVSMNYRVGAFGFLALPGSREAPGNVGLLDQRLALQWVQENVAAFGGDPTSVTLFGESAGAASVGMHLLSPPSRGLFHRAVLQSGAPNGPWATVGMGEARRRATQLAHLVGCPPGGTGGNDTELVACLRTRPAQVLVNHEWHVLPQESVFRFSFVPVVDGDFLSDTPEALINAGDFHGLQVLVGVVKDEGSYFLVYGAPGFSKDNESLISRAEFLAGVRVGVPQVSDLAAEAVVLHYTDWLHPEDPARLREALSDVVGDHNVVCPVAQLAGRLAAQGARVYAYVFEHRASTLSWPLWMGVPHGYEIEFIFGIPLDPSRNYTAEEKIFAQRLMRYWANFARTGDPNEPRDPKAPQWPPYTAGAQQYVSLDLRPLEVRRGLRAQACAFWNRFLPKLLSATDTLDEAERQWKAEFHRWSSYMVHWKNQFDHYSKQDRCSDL
Sequence of Voltage-gated inwardly rectifying potassium channel KCNH2 (Homo sapiens) (Q12809 whole entry, looked up): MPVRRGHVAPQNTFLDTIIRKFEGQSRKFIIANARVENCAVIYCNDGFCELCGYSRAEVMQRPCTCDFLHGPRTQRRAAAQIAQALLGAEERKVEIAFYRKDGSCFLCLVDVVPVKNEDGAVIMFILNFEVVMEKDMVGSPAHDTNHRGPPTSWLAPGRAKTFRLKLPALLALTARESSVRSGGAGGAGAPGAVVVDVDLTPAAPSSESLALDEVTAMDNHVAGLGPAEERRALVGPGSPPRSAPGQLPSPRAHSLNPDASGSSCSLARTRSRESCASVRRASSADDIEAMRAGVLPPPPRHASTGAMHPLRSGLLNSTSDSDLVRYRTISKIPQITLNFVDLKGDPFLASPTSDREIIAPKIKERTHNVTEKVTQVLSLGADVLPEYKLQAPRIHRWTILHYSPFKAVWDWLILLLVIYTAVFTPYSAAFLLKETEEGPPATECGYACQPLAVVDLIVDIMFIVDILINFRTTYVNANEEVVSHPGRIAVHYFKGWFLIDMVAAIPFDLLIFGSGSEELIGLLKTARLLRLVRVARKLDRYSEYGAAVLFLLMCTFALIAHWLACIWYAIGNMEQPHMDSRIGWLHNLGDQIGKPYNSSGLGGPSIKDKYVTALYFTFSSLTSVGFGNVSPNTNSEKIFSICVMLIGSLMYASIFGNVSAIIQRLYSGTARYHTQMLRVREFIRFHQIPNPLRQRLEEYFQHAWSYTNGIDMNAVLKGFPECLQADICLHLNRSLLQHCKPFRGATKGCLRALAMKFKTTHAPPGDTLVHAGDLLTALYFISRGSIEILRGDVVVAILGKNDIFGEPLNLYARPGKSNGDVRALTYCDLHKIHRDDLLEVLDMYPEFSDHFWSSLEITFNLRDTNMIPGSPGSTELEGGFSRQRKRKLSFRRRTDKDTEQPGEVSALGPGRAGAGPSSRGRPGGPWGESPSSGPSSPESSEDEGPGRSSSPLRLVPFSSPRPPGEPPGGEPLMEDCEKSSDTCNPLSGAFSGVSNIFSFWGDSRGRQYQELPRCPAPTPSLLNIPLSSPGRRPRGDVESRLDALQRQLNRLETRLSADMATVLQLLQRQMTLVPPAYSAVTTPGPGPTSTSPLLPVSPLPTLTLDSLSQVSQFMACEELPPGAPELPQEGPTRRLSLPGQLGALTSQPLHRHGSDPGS
Sequence of Cytochrome P450 2C19 (Homo sapiens) (P33261 whole entry, looked up): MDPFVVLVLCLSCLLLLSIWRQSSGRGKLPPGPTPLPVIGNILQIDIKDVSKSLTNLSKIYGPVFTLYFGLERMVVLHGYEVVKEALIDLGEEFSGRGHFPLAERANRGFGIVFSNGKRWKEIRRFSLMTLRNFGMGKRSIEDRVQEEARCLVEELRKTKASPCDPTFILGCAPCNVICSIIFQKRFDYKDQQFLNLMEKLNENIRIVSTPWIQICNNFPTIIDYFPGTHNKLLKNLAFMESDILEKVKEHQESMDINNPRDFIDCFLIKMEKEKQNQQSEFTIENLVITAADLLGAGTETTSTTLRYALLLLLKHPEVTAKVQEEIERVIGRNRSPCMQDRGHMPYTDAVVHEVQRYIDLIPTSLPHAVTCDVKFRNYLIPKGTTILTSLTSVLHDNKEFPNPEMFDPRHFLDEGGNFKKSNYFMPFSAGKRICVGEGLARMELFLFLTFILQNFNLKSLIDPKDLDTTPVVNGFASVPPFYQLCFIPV
Sequence of Nuclear receptor subfamily 1 group I member 2 (Homo sapiens) (O75469 whole entry, looked up): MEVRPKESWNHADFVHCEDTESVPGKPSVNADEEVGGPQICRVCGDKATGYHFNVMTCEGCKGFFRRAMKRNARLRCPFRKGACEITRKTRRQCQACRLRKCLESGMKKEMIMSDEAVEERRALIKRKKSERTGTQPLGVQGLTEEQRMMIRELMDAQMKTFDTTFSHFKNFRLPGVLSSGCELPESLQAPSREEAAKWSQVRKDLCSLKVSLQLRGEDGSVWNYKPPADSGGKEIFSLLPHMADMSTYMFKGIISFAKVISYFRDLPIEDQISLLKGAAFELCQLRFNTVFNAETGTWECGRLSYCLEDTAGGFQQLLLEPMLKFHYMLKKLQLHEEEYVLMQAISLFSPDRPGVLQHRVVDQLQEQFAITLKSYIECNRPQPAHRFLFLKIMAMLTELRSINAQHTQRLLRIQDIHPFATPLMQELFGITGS
Sequence of Cytochrome P450 2D6 (Homo sapiens) (P10635 whole entry, looked up): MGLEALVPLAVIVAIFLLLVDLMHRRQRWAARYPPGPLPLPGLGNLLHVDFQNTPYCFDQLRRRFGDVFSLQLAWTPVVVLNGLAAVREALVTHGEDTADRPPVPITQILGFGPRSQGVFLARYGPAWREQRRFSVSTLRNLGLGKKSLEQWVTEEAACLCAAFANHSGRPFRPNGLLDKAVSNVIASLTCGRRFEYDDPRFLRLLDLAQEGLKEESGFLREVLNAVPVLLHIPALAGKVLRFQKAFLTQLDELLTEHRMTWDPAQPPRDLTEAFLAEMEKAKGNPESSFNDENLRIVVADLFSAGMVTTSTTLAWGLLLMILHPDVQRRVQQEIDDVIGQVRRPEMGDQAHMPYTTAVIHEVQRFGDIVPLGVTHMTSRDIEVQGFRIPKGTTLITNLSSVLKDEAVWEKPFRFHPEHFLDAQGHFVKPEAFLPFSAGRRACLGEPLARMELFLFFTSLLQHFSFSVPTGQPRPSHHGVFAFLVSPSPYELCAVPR

On to `Clc1ccc(C(Cl)(Cl)Cl)cn1`, for which the molecule was called inactive in [1], in experiment [3] and in [4]. In addition, the Potency entry in experiment [2], in [5], in experiment [6], in [7], in experiment [8] and in experiment [9] was “inactive” in each case. The Potency result in experiment [10], in [11], in [12] and in experiment [14] was “inactive” throughout. The Potency in experiment [13] was 7.96 µM (active).

As for `Cc1cc(OC(=O)N(C)C)nn1C(=O)N(C)C`, the molecule was classed as inactive in [1], in experiment [3] and in experiment [4]. Besides, the Potency entry in experiment [2], in [5], in [6], in [12] and in experiment [16] was “inactive” throughout. In addition, the Potency was 7.1 µM (active) in experiment [7]; 5.03 µM (active) in experiment [15]; 1.26 µM (active) in experiment [8]; 39.9 µM (active) in experiment [9]; 31.7 µM (active) in experiment [10]; 35.6 µM (active) in [11].

`CCNc1nc(Cl)nc(NC(C)(C)C)n1`: the call in experiment [1], in [3] and in [4] was inactive. Besides, the Potency result in experiment [2], in experiment [5], in [7], in [15], in experiment [8] and in experiment [9] was “inactive” throughout. In addition, the Potency result in [10], in experiment [14] and in [16] was “inactive” each time. Also, the Potency was 30.6 µM (active) in [6], 35.6 µM (active) in experiment [11] and 11.2 µM (active) in [13].

In the case of `O=C(Cl)OCc1ccccc1`, the call in experiment [1], in experiment [3] and in [4] was inactive. The Potency result in experiment [2], in experiment [5], in [6], in experiment [7], in experiment [8] and in [9] was “inactive” each time. Further, the Potency result in [10], in experiment [12], in experiment [14] and in experiment [16] was “inactive” throughout.

As for `CCCCCCCCSC(=O)Oc1cc(Cl)nnc1-c1ccccc1`, the molecule was called inactive in experiment [1], in experiment [3] and in experiment [4]. Besides, the Potency result in experiment [2], in experiment [5], in experiment [15], in experiment [8], in experiment [9] and in [10] was “inactive” each time. For the same molecule, the Potency entry in experiment [14] and in experiment [16] was “inactive” each time. Further, the Potency in experiment [12] was 35.6 µM (active).

Turning to `O=S1(=O)OCCO1`, the molecule was classed as inactive in experiment [1], in experiment [3] and in experiment [4]. For the same molecule, the Potency result in experiment [2], in [5], in experiment [6], in experiment [8], in [9] and in experiment [10] was “inactive” in each case. Moreover, the Potency entry in experiment [12], in experiment [14] and in [16] was “inactive” throughout.

As to `Nc1c(Cl)c(F)nc(OCC(=O)O)c1Cl`, the call in experiment [1], in experiment [3] and in [4] was inactive. In addition, the Potency entry in experiment [2], in experiment [5], in experiment [6], in experiment [7], in experiment [15] and in experiment [8] was “inactive” each time. Also, the Potency entry in experiment [9], in experiment [10], in experiment [12], in experiment [14] and in experiment [16] was “inactive” in each case.

For the origin of these results see PubChem BioAssay (Tox21).
